Bioassay records from PubChem.
Shown are actives, neighbours in structure and some others; about 0.44% of the full set was active somewhere.
ERG Ets-DNA blk – ERG Ets/DNA interaction inhibition; fluorescence polarization, His-ERG Ets domain / labelled DNA; P11308; AID 624246; Potency, µM (series often up to 76.9 µM), for inactives: at the top dose FP activity, negative = inhibition, usual class: inhibitors; 370,000 compounds, 0.028% hits; active means well fitted inhibition curve with a large enough effect in the polarisation, with a control signal flat; inconclusive means small, poorly fitted or top-dose-only effect, or effect the other way, or a change in a side signal; inactive means no such curve, though single readings can be large or run the other way; the % refers to the polarisation;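 further: polarization taken with two DNA probes labelled with fluorescein and Texas red; % of control where 0% means no effect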
Target sequence (P11308 whole entry, looked up, the tested form may be a part): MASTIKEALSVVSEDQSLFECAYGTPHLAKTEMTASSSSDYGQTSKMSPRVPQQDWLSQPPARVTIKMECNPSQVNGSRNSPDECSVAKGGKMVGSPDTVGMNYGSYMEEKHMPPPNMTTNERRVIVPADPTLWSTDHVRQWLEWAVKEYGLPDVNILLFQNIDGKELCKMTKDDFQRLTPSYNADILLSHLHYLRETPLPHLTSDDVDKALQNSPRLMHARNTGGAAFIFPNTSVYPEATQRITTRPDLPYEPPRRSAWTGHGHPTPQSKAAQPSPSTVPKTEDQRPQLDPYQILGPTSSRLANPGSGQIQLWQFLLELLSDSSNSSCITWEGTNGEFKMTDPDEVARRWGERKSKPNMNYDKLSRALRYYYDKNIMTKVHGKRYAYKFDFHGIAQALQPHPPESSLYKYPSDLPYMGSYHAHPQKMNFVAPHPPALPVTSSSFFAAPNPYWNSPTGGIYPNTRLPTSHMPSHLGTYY
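His-tagged ERG Ets domain (1 uM in the protein solution; 300mM KCl, 50mM Tris-HCl, 1mM EDTA, 1mM DTT, pH 7.5) received compound, then a probe mix of 5 nM fluorescein-DNA and 100nM Texas-615-DNA. Fluorescence polarization was read for both dyes.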
RGS12 GoLoco inh – RGS12 GoLoco-Gai1 interaction inhibition | AID 880 | Gai1:RGS12 GoLoco peptide FP, rhodamine, 10 min | Potency, µM (top dose mostly 61.6 µM), for the others: at the highest dose activity, negative = inhibition, hits mostly inhibitors | P63096 | 230,000 compounds, 0.44% hits; active means well fitted inhibition curve with a large enough effect, not every such curve was filed as active; inactive means no such curve, though single readings can be large or run the other way; further: on the % scale 0 is the no-effect control and ±100 the full control effect; nearly all actives have a fitted effect of over 30% in size
Apoferritin bind – candidate novel general anesthetic via apoferritin binding; P02791; Potency, µM (titrated, usually from 77.5 µM), for the others: at the top dose activity change, negative = displacement, actives largely listed as inhibitors; 350,000 compounds, 0.074% hits; apoferritin/1-aminoanthracene competitive binding, fluorescence; further: on the % scale 0 is the no-effect control and ±100 the full control effect; nearly all actives have a fitted effect of over 20% in size
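Concentration-response curves derived by four-parameter Hill fitting of normalized fluorescence, where compounds displaced 1-AMA from 10 uM horse apoferritin following a brief 10 min room-temperature incubation; propofol titration acted as positive control.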
TexasRed fluor – alters Texas Red total fluorescence, flagging assay interference | AID 1479 | 280,000 compounds, 0.29% hits | Potency, µM (top dose mostly 106 µM), for the others: top-dose fluorescence change, negative = quenching | TRb/SRC2 Texas Red total fluorescence interference; active means well fitted curve in either direction with a large enough effect; inconclusive means small, poorly fitted or top-dose-only effect; further: on the % scale 0 is the no-effect control and ±100 the full control effect
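Flags fluorescent or light-absorbing compounds by total fluorescence, S + 2P, at 555 nm excitation and 632 nm emission. Mixture: 20 nM Texas Red SRC2 peptide, 0.6 uM human TRb LBD, 1 uM T3, 5% DMSO; compound exposure 5 h at ambient temperature.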
TRb-SRC2 inh – disrupts binding of human TR beta to SRC2; P10828; TRbeta-SRC2 peptide binding, fluorescence polarization; receptor liganded with 1 µM T3; Potency, µM (titrated, usually from 106 µM), inactives show at the top dose activity change, negative = inhibition, most hits filed as inhibitors; 280,000 compounds, 0.065% hits; AID 1469;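 further: plate controls were bound peptide for no effect and peptide without receptor for full effect; nearly all actives have a fitted effect of over 50% in size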
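Quantitative HTS by FP: 0.6 uM TRb LBD, 20 nM labeled SRC2 20-mer, 1 uM T3, 5% DMSO; 5 hr ambient incubation; % activity per concentration and potencies from concentration series.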
* = called active by the depositor; u = inconclusive; x = no result shown; [ ] = dose if it differs, or a comment. Unless noted, the call rests on the fitted dose curve; in most records, active means well fitted curve in the direction sought with a large enough effect; inconclusive means small, poorly fitted or top-dose-only effect, or another doubt; inactive means no such curve, though single readings can be large; an effect the other way counts as inactive or inconclusive. Potency means the concentration at half of the fitted maximal effect.

SMILES	ERG Ets-DNA blk	RGS12 GoLoco inh	Apoferritin bind	TexasRed fluor	TRb-SRC2 inh
CC(=O)Nc1ccc(Nc2c3c4c(cccc4n(C)c2=O)C(=O)c2ccccc2-3)cc1	-22.3%	14.1µM*	-1.6%	0.8%	-1.9%
CC(C)(C)c1ccc(OCCC(=O)NC2=NCCS2)cc1	3.2%	5.0%	12.6µM*	-3.2%	-2.8%
N#CC1=C(N)N(c2ccc(F)cc2)C2=C(C1c1ccc(O)cc1)S(=O)(=O)CC2 (centres undefined)	41.0%	236.3%	-17.1%	44.7µM*[fluorescent]	u
COc1ccc(C2CC(=O)c3cnc4c(-c5ccccc5)c(C)nn4c3C2)c(OC)c1 (centres undefined)	0.2%	x	-0.9%	1.3%	0.6%
CCC(C)(C)C(=O)Nc1cc([N+](=O)[O-])ccc1Cl	8.2%	-3.3%	u	-2.2%	-4.4%
CC(C)C[C@H](NC(=O)[C@H](CC(C)C)NC(=O)[C@@H](Cc1c[nH]c2ccccc12)NC(=O)[C@H](Cc1ccccc1)NC(=O)[C@@H](Cc1c[nH]c2ccccc12)NC(=O)[C@H](CCC(N)=O)NC(=O)[C@H](CCC(N)=O)NC(=O)[C@@H]1CCCN1C(=O)[C@H](CCCCN)NC(=O)[C@@H]1CCCN1C(=O)[C@H](N)CCCN=C(N)N)C(N)=O	x	x	-2.2%	-2.9%	-5.5%
CCn1c(CSc2nnc3ccccn23)nc2cc(C(=O)O)ccc21	u	4.47µM*	-6.1%	39.8µM*[fluorescent]	7.94µM*
OCC1O[C@H](O)C(Cl)C(O)C1O (some centres undefined)	x	8.6%	x	-4.2%	-5.5%
CCCCn1c(N)c(Br)c(=O)[nH]c1=O	11.9%	7.3%	-3.2%	0.7%	6.3%
Cn1c(NCCc2ccccc2)cc(=O)n(C)c1=O	2.8%	x	-2.6%	-3.9%	4.0%
COC(=O)c1ccc(OCC(=O)NC2CCCCCC2)cc1	-4.8%	x	u	x	x
Cc1ccc(NC(=O)N2CCc3cc(S(=O)(=O)N4CCC(C)CC4)ccc32)cc1F	0.1%	x	54.7%	28.2µM*[quencher]	-17.0%
Cc1ccc(C(=O)c2cn(Cc3ccc(F)cc3)c3nc(C)ccc3c2=O)cc1	3.6%	x	-23.8%	0.0112µM*[quencher]	-21.2%[53 µM]
CCOc1ccccc1NC(=O)CN(CCc1ccccc1)S(=O)(=O)c1ccc(C)cc1	0.3%	x	269.0%	0.0316µM*[quencher]	-12.1%
CCOCCOC(=O)c1ccc(NC(=O)/C=C/c2ccc(OC)c(OC)c2)cc1	-2.2%	x	45.8%	0.891µM*[quencher]	-16.6%[53 µM]
CCCCn1cnc2cc(NCc3ccccc3Cl)ccc21	1.9%	x	50.6%	0.0631µM*[quencher]	-23.4%[53 µM]
CSc1nc2ccc(NS(=O)(=O)c3cccc(Cl)c3Cl)cc2s1	2.9%	22.9%	-14.8%	1.12µM*[quencher]	-8.9%[53 µM]
O=C1/C(=C\c2cccs2)CCC/C1=C/c1cccs1	x	x	x	-0.1%	2.4%
O=C(O)c1cc2ccccc2cc1O	x	x	x	-5.6%[201 µM]	0.8%[201 µM]
O=C(O)/C=C\c1c2ccc(=O)c(O)c-2oc2c(O)c(O)ccc12	x	0.891µM*	x	x	x
CCc1ccc(NC(=O)CC2C(=O)NCCN2C(=O)c2ccccc2OC)cc1 (centres undefined)	3.9%	x	-5.2%	8.91µM*[quencher]	-13.0%
Cc1ccc(CNC(=O)c2ccc(S(=O)(=O)N3CCCCC3)cc2)cc1	5.0%	x	x	x	x
